# Assay results reported in the supplement of paper PMC3334620.
# Whole data set: some 33,000 sequences, median “E-score (-0.5 to 0.5)” near -0.01, cut for the highest 2% near 0.26. The full list was thinned out, with the highest values kept by preference.
# Target: Ste12 (UniProt P13574)
# Experiment: PBM E-score (8-mer binding enrichment) (E-score (-0.5 to 0.5)); higher = stronger / more preferred TF binding
# Details: protein concentration: 200 nM; construct: GST-DNA-binding domain
# Description: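 Universal 'all 10-mer' protein binding microarrays (Agilent AMADID 015681) probed with GST-tagged S. cerevisiae TFs (full-length or DBD) made by in vitro transcription/translation (PURExpress), about 100-200 nM. Bound TF was detected with fluorescent anti-GST. Each ungapped 8-mer (which stands for itself and its reverse complement) is scored by the PBM enrichment score (E-score), a modified Wilcoxon-Mann-Whitney statistic from -0.5 to +0.5, computed with the Universal PBM Analysis Suite. Scale: above 0.35 generally sequence-specific binding.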
# Sequence of UniProt P13574 (P13574 whole entry): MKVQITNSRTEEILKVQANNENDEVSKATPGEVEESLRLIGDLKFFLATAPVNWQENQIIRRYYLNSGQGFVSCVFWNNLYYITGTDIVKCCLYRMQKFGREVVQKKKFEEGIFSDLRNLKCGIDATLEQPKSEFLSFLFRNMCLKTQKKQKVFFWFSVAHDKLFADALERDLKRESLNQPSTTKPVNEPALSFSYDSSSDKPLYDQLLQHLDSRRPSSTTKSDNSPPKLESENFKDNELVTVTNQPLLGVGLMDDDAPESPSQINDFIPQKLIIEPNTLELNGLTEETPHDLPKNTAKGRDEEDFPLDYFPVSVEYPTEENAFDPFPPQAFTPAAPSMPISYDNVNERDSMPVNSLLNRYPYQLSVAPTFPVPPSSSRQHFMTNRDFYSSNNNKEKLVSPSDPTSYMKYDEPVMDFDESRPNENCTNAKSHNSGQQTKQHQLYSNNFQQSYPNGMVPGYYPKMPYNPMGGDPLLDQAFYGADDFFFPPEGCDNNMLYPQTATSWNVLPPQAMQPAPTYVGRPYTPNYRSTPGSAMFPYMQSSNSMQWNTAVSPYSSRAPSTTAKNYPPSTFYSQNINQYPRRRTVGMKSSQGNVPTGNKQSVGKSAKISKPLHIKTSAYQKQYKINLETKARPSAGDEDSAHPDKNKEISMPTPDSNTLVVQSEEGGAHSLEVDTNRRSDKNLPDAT
row,Sequence,PBM E-score
1,AGTATATG,0.143
2,CTTTAAAA,0.266
3,AAACCGCG,0.287
4,GTTAATAA,0.0895
5,ATGAGAAC,0.118
6,AGGTTTCA,0.451
7,ATCACCGG,-0.0135
8,GCTTGACA,0.0364
9,AACACTCG,0.0544
10,ATTAATCC,0.0655
11,CCGAATTC,-0.00494
12,AGTGTTTA,0.174
13,CAACTTAA,0.0143
14,GAATTAAA,0.287
15,ATATAAAT,0.279
16,TACTTCCA,0.0198
17,GTTTCAGA,0.484
18,CAGCTGCG,-0.0692
19,CAAACCTA,0.0393
20,AAGCTAGC,-0.242
21,TAATAAAA,0.225
22,CAACTGTA,-0.0454
23,ACATCCCT,-0.0649
24,GGGCCCCA,-0.146
25,GAAATACA,-0.00127

row,Sequence,PBM E-score
1,CATGAAAA,0.237
2,CGCCCACC,0.139
3,ACGCCTAA,0.0463
4,GTCTGAAC,0.114
5,CTGATACA,0.28
6,GAGTGAAA,0.204
7,ACGTAAAA,0.161
8,ATTAAATC,0.248
9,CCGTTAAG,-0.177
10,CTACAAAA,0.228
11,AGGTTTTC,0.241
12,CCTCGCAA,0.18
13,CACTTAAC,-0.121
14,ACGAAAAG,0.16
15,GCTGAAGC,-0.0602
16,ATTGGTAC,0.00439
17,AAAACATA,0.208
18,ATCTGAAA,0.364
19,AGCATCTG,-0.159
20,CGGTAAAA,0.198
21,TCCTAGCA,-0.0629
22,AAGAAGAG,-0.00818
23,CGGCCCGA,0.078
24,TATTTTCA,0.201
25,ATGAAAGA,0.184

row,Sequence,PBM E-score
1,GAAATTAC,0.176
2,ACCAACAA,0.269
3,ACTGAAAG,0.175
4,CGGGTTTC,0.323
5,ACGCAGGG,-0.0649
6,AGGAGCAA,-0.108
7,GTCGCGAC,0.389
8,ACTAGAAT,0.277
9,AGGTGAAA,0.235
10,ACTGAGGG,-0.101
11,CTCACCAC,-0.168
12,AGTATACA,-0.108
13,AATGCGGT,-0.0129
14,CGGTACTA,-0.0556
15,AAACATAC,0.241
16,GAAACGCA,0.323
17,AGGTGGGA,-0.049
18,ACCTTAGT,-0.137
19,AATCTCCA,-0.184
20,CGCAATCA,0.0872
21,AATAATAG,0.0434
22,ACAGTGCA,-0.00511
23,ATGTATCC,0.0246
24,ACTCTCCG,-0.0208
25,CGCGCGTC,0.0795

row,Sequence,PBM E-score
1,AGTGACAG,-0.057
2,CTTTGCTA,0.162
3,ATTCGAAC,0.105
4,GTATTAAC,0.132
5,TATCGAAA,0.258
6,TACTTCAA,0.0645
7,TCAAACAA,0.266
8,GGTAACAA,0.264
9,GATAAACC,0.0557
10,AGGGCTTC,-0.0834
11,CACGTTTA,-0.00355
12,AAAACCTT,0.142
13,AAGTAACT,0.0625
14,ACCATAAA,0.278
15,CTTACAAA,0.143
16,GATTAATA,0.246
17,TCCACAGA,0.124
18,ACCCCTGA,0.128
19,AGCGGCTC,-0.0004
20,ACAACATC,-0.0874
21,ATTCCACA,0.268
22,GTTGGTCA,0.121
23,AAGGATAA,-0.00803
24,ATCTCAAA,0.27
25,CTCCCCGA,0.0416

row,Sequence,PBM E-score
1,AAAACACT,0.215
2,CTGTACTC,-0.247
3,CAGTAGGC,-0.0958
4,AGATGTGC,-0.154
5,CTTGGTTA,0.052
6,ATAAATTA,0.255
7,CACTCGCC,-0.0182
8,ACCGCTCA,-0.0178
9,CAATGATA,0.074
10,ACGTCTCA,0.274
11,ACAGGTCT,-0.267
12,CAATGGGA,-0.134
13,GCCGCGGC,0.29
14,ATTATCCG,0.294
15,CCCAGCGA,-0.0316
16,AAGTTTTA,0.287
17,CAAAAGAC,0.0341
18,CTCCTCAG,-0.11
19,AACTATGG,-0.0761
20,ACTTGAGA,0.142
21,AAACACAA,0.291
22,CAACCTGC,0.0657
23,GATCCCCA,0.0544
24,GGGAAAAC,0.116
25,ACCGTTTC,0.3

row,Sequence,PBM E-score
1,AAAAGTAT,0.178
2,CTAGTTGA,0.175
3,AAAAGAAT,0.266
4,ACCTAACG,-0.137
5,TTATATAA,0.176
6,CCCCAAGC,0.176
7,CCCATAGA,-0.143
8,CAGCTTAC,0.0225
9,ATGTCTAA,0.0254
10,CCAATATA,-0.103
11,TCCCAGAA,-0.0433
12,ATCTGAAT,0.0272
13,GTATGATA,0.0429
14,CATGGCGG,-0.0453
15,CTGTTTTC,0.0946
16,CGTGATCA,-0.00817
17,ACTTTAAC,0.162
18,GAAACGCC,0.288
19,GCACAGCA,-0.102
20,GTATATAC,-0.207
21,AAAAACAA,0.251
22,ACATCTCA,-0.0976
23,ATGTTGTA,-0.00602
24,GAAAAAAC,0.174
25,TATGGGAA,0.0435

row,Sequence,PBM E-score
1,ATATTAAC,0.285
2,AGCGACAC,0.0304
3,GTGGGCGA,-0.0639
4,AAAAATCC,0.178
5,AAGAAACA,0.285
6,AATTAATG,0.232
7,ATTTGTTC,0.266
8,CTGTGAAG,0.00467
9,AACGGTGA,-0.122
10,CGGGGAAA,0.272
11,ACTGTGAA,0.27
12,ATGCCTCC,-0.0978
13,ATTGTTAG,0.0697
14,CAGGGTTC,-0.0459
15,CTGACCGC,0.123
16,AGGAAACG,-0.105
17,TGTTGTAA,0.28
18,ACAATGGC,0.0105
19,CGTTTCGC,0.296
20,ATGGACGG,-0.00997
21,GAAAGCTC,-0.201
22,AAATTGTC,0.268
